{"source": "PubChem BioAssay (Tox21)", "note": "Where “and” joins values, the source holds several entries; their conditions need not be identical. Equal values may be shown once. Inconclusive results are not listed. More than one record can exist for a structure, and the calls need not agree. Calls of active or inactive are those of the source. Calls come from the whole dose curve; as a rule, active = well fitted activation curve with a large enough effect in the repeat runs; inconclusive = weak or mixed curves; inactive = flat fitted curve, though single readings scatter. % is set by controls: 0 for no effect and ±100 for the full control effect; potency is the fitted concentration of half-maximal effect.", "data": [{"assay": "A CellTox Green Cytotoxicity Assay to monitor cytotoxicity in HEK293 cells - 40 hour (AID 1224871); note: nearly all actives have a fitted effect of over 45% in size", "settings": "CellTox Green fluorescence; series mostly up to 76.8 µM; cytotoxicity increase: at the top concentration", "from_the_text": "National Center for Advancing Translational Sciences [NCATS]\nNIH Chemical Genomics Center [NCGC]\nU.S. Environmental Protection Agency [EPA]\nNational Institutes of Environmental Health Sciences [NIEHS]\nNational Toxicology Program [NTP]\nCell-based models are critical for drug discovery. Determining the natural cytotoxic effects resulting from test compounds is an essential research activity. A CellTox Green Cytotoxicity Assay to monitor cytotoxicity in real time of continues cell culture during 40 hours of the compound treatment was used to screen Tox21 10K library compounds in Hek293 cells. CellTox Green Cytotoxicity Assay is a nonlytic, homogeneous, biofluorescent method to measure cytotoxicity in cell culture after experimental manipulation. The assay system uses a proprietary asymmetric cyanine dye that is excluded from viable cells but preferentially stains the dead cell's DNA. […] Viable cells produce no appreciable increases in fluorescence. Therefore, the fluorescence signal produced by the binding interaction with dead cell DNA is proportional to cytotoxicity.\nThe mixture of Hek293 cell suspension and reagents were dispensed at 600cells/6 ul/well in 1536-well tissue culture treated black solid bottom plates using a Multidrop dispenser. After the assay plates were incubated at a 37 C/5% CO2 incubator for 5 hours, 23 nL of compounds dissolved in DMSO, positive and negative controls was transferred to the assay plate by a pintool work station. The plates were incubated at 37 C for 40 hours. The fluorescence intensity were measured at 0h, 8h, 16h, 24h, 32h and 40h time points using ViewLux plate reader during compound treatment.", "values": [{"smiles": "CCCCC/C=C\\C/C=C\\CCCCCCCC(=O)O", "Potency": "inactive"}, {"smiles": "COC(=O)c1ccccc1OC", "cytotoxicity increase": "8.95% (inactive)"}, {"smiles": "Cc1cc(C(C)(C)C)cc(C)c1CC1=NCCN1", "cytotoxicity increase": "-14.4% [at 35.3 µM] (inactive)"}, {"smiles": "CC(C)(C)c1csc(-c2cc3cc(OCc4ccccc4CC(=O)O)ccc3o2)n1", "Potency": "54.9 µM (active)"}, {"smiles": "O=C(O)c1cc(=O)c2ccccc2o1", "cytotoxicity increase": "4.79% [at 35.3 µM] (inactive)"}, {"smiles": "O=C1CCCCCCCCCCCCCCCO1", "Potency": "24.5 µM (active)"}, {"smiles": "CCCCOC(=O)CO", "cytotoxicity increase": "3.28% (inactive)"}, {"smiles": "C#Cc1ccc(-c2ccccc2F)cc1", "cytotoxicity increase": "2.19% [at 35.3 µM] (inactive)"}, {"smiles": "CCCCCCCCCCCCCC[N+](C)(C)C", "Potency": "29.9 µM (active) and 48.9 µM (active) and 26.8 µM (active)"}, {"smiles": "Cc1ccc(C)cc1", "cytotoxicity increase": "5.9% (inactive)"}, {"smiles": "CCN(CC)c1ccc2c(-c3ccc(S(=O)(=O)O)cc3S(=O)(=O)[O-])c3ccc(=[N+](CC)CC)cc-3oc2c1", "cytotoxicity increase": "-12.6% (inactive)"}, {"smiles": "Nc1nc(N)nc(-c2cc(Cl)ccc2Cl)n1", "cytotoxicity increase": "-15.3% [at 35.3 µM] (inactive)"}, {"smiles": "O=C(/C=C/c1ccc(O)c(O)c1)O[C@@H](C(=O)O)[C@@H](OC(=O)/C=C/c1ccc(O)c(O)c1)C(=O)O", "cytotoxicity increase": "-9.85% (inactive)"}, {"smiles": "CCCCCc1ccc(Cl)cc1", "cytotoxicity increase": "-1.9% (inactive)"}, {"smiles": "[Cu+]", "cytotoxicity increase": "-5.28% (inactive)"}, {"smiles": "CCCCCCCCCCCCCCCC[N+](C)(C)CC", "Potency": "43.8 µM (active) and 23.9 µM (active)"}, {"smiles": "C#C[C@]1(OC(C)=O)CC[C@H]2[C@@H]3CCC4=C/C(=N/O)CC[C@@H]4[C@H]3CC[C@@]21CC", "cytotoxicity increase": "23.9% [at 35.3 µM] (inactive)"}, {"smiles": "OC1CCC(C2CCCCC2)CC1", "note": "(stereo not given)", "cytotoxicity increase": "13.4% (inactive)"}, {"smiles": "O=C(O)[C@H](O)[C@@H](O)[C@H](O[C@@H]1O[C@H](CO)[C@H](O)[C@H](O)[C@H]1O)[C@H](O)CO", "cytotoxicity increase": "-16% [at 35.3 µM] (inactive)"}, {"smiles": "OC[C@H]1O[C@H](O[C@H]2O[C@H](CO)[C@@H](O)[C@H](O)[C@H]2O)[C@H](O)[C@@H](O)[C@@H]1O", "cytotoxicity increase": "4.89% (inactive)"}, {"smiles": "C=CC(C)(CCC=C(C)C)OC=O", "note": "(stereo not given)", "cytotoxicity increase": "-4.95% (inactive)"}, {"smiles": "CCCCCC/C=C\\CCCCCCCC(=O)O", "cytotoxicity increase": "6.86% (inactive)"}, {"smiles": "CC(C)CCCCCOC(=O)CCS", "cytotoxicity increase": "-6.31% (inactive)"}, {"smiles": "CCC(C)[O-].CCC(C)[O-].CCOC(=O)/C=C(/C)[O-].[Al+3]", "cytotoxicity increase": "0.605% (inactive)"}, {"smiles": "Cc1cc(C)c(/C=C2\\C(=O)Nc3ccccc32)[nH]1", "Potency": "9.52 µM (active)"}, {"smiles": "CCO[C@@H]1O[C@H](C(COCc2ccccc2)OCc2ccccc2)[C@H](OCc2ccccc2)[C@H]1O", "note": "(stereo not given in full)", "cytotoxicity increase": "-7.58% [at 35.3 µM] (inactive)"}, {"smiles": "CC1=Nc2ccccc2C1(C)C", "cytotoxicity increase": "1.04% (inactive)"}, {"smiles": "CCCCCCCC", "cytotoxicity increase": "-4.74% (inactive)"}, {"smiles": "CC(C)=CCC1=C(O)c2ccccc2C(=O)C1=O", "cytotoxicity increase": "-1.31% (inactive)"}, {"smiles": "O=C(Oc1ccccc1)Oc1ccccc1", "cytotoxicity increase": "15.9% (inactive)"}, {"smiles": "Cc1cccc2cccnc12", "cytotoxicity increase": "-1.04% (inactive)"}, {"smiles": "Cc1cc(C(C)(C)C)c(O)c(C)c1Cn1c(=O)n(Cc2c(C)cc(C(C)(C)C)c(O)c2C)c(=O)n(Cc2c(C)cc(C(C)(C)C)c(O)c2C)c1=O", "cytotoxicity increase": "-1.84% (inactive)"}, {"smiles": "CN(C)C(=O)COC(=O)Cc1ccc(OC(=O)c2ccc(N=C(N)N)cc2)cc1", "cytotoxicity increase": "-5.58% [at 35.3 µM] (inactive)"}, {"smiles": "c1ccsc1", "cytotoxicity increase": "-1.65% (inactive)"}, {"smiles": "COc1cccc2c1C(=O)c1c(O)c3c(c(O)c1C2=O)C[C@@](O)(C(C)=O)C[C@@H]3O[C@H]1C[C@H](N)[C@H](O)[C@H](C)O1", "Potency": "43.9 µM (active) and inactive"}, {"smiles": "COc1ccc(-c2coc3cc(O)ccc3c2=O)cc1", "cytotoxicity increase": "-20% (inactive)"}, {"smiles": "CCCC1CCC(=O)CC1", "cytotoxicity increase": "0.705% (inactive)"}, {"smiles": "CN(C)CCN1CCN(c2cccc(Cl)c2)C1=O", "cytotoxicity increase": "-11.2% [at 35.3 µM] (inactive)"}, {"smiles": "FC(F)(F)c1cccc(Cl)c1", "cytotoxicity increase": "-8.88% (inactive)"}, {"smiles": "Cc1cccc(C(=O)O)c1O", "cytotoxicity increase": "-3.01% [at 35.3 µM] (inactive)"}]}]}
